Measurements published in the supplement of paper PMC12494721.
Structures can show the parent of a compound that is named as a salt.

Key:
Conditions in all cases: incubation time: 27 h, anaerobic, 37 °C;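 for the amine columns active = adjusted P below 0.05 in both replicates with a change the same way and a mean fold change under 0.8 or over 1.25; inactive = the rest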
[1] = test system: Clostridium sporogenes DSM 1664; test: growth (OD595) fold change vs plate DMSO controls (fold change (ratio)); higher = more growth
Procedure, shortened: (§1)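 Anaerobic mGAM cultures in 96-well plates were grown for 27 h at 37 °C, and absorbance was then read at 595 nm. After blank and compound background correction with 20 µM compound solutions in water, a calibration factor of 5 gave OD. Growth is the fold change relative to the median of each plate's DMSO controls. Values are means of 2 biological replicates, with fold changes above 1.5 set to NA.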

[2] = test system: Escherichia coli IAI1; test: as above
Procedure, shortened: as §1

[3] = test system: Klebsiella aerogenes DSM 30053; test: as above
Procedure, shortened: as §1

[4] = test system: Ruminococcus gnavus DSM 108212; test: as above
Procedure, shortened: as §1

[5] = test system: Klebsiella aerogenes DSM 30053; test: fold change of Histamine concentration vs plate DMSO controls (fold change (ratio)); higher = more amine produced, active = hit call of the paper (significant change in both replicates, either direction)
Procedure, shortened: (§2)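 Amines were quantified by LC–triple-quadrupole MS in dynamic MRM mode against external calibration curves, with drift correction within each batch. The samples were whole anaerobic mGAM cultures of four gut bacterial strains, grown for 27 h at 37 °C in 80 µL wells and extracted with cold acetonitrile/methanol with 0.1% formic acid, then centrifuged. Values are reported as fold change over DMSO controls on the same plate. The mean of 2 biological replicates is given.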

[6] = test system: Clostridium sporogenes DSM 1664; test: fold change of Tryptamine concentration vs plate DMSO controls (fold change (ratio)); higher = more amine produced, active = hit call of the paper (significant change in both replicates, either direction)
Procedure, shortened: as §2

[7] = test system: Ruminococcus gnavus DSM 108212; test: as above
Procedure, shortened: as §2

[8] = test system: Escherichia coli IAI1; test: fold change of Putrescine concentration vs plate DMSO controls (fold change (ratio)); higher = more amine produced, active = hit call of the paper (significant change in both replicates, either direction)
Procedure, shortened: as §2

[9] = test system: Klebsiella aerogenes DSM 30053; test: as above
Procedure, shortened: as §2

[10] = test system: Escherichia coli IAI1; test: fold change of Cadaverine concentration vs plate DMSO controls (fold change (ratio)); higher = more amine produced, active = hit call of the paper (significant change in both replicates, either direction)
Procedure, shortened: as §2

[11] = test system: Klebsiella aerogenes DSM 30053; test: as above
Procedure, shortened: as §2

[12] = test system: Ruminococcus gnavus DSM 108212; test: fold change of 2-Phenylethylamine concentration vs plate DMSO controls (fold change (ratio)); higher = more amine produced, active = hit call of the paper (significant change in both replicates, either direction)
Procedure, shortened: as §2

SMILES	growth [1]	growth [2]	growth [3]	growth [4]	fold change of Histamine concentration [5]	fold change of Tryptamine concentration [6]	fold change of Tryptamine concentration [7]	fold change of Putrescine concentration [8]	fold change of Putrescine concentration [9]	fold change of Cadaverine concentration [10]	fold change of Cadaverine concentration [11]	fold change of 2-Phenylethylamine concentration [12]
COc1ccc(Cl)cc1C(=O)NCCc1ccc(S(=O)(=O)NC(=O)NC2CCCCC2)cc1 [Glibenclamide] (20 µM)	1.19	1	1.04	1.04	0.91 (inactive)	1.03 (inactive)	1.06 (inactive)	0.96 (inactive)	0.964 (inactive)	0.909 (inactive)	1.03 (inactive)	1.09 (inactive)
Cc1cccc(Nc2ccccc2C(=O)O)c1C [Mefenamic acid] (20 µM)	1.08	0.988	0.961	1.03	1.05 (inactive)	0.983 (inactive)	1.01 (inactive)	1.01 (inactive)	0.998 (inactive)	0.976 (inactive)	0.995 (inactive)	0.982 (inactive)
CC1(C)NC(=O)N(c2ccc([N+](=O)[O-])c(C(F)(F)F)c2)C1=O [Nilutamide] (20 µM)	0.998	1.02	0.999	0.98	1.05 (inactive)	0.955 (inactive)	0.957 (inactive)	1.1 (inactive)	1.01 (inactive)	0.987 (inactive)	0.995 (inactive)	0.981 (inactive)
CCOc1ccccc1OCC1CNCCO1 (stereo not drawn) [Viloxazine hydrochloride] (20 µM)	0.836	0.991	0.986	0.675	0.986 (inactive)	1.03 (inactive)	0.572 (active)	1.06 (inactive)	1 (inactive)	0.971 (inactive)	0.992 (inactive)	0.696 (active)
COc1ccc2cc1Oc1ccc(cc1)C[C@H]1c3c(cc4c(c3Oc3cc5c(cc3OC)CCN(C)[C@@H]5C2)OCO4)CCN1C [Cepharanthine] (20 µM)	0.965	0.982	1.02	0.925	1.04 (inactive)	0.993 (inactive)	0.945 (inactive)	0.952 (inactive)	1.01 (inactive)	1.03 (inactive)	1 (inactive)	0.981 (inactive)
C#CCN[C@@H]1CCc2ccccc21 [Rasagiline] (20 µM)	0.963	0.959	0.993	0.87	1.02 (inactive)	1.03 (inactive)	1.02 (inactive)	0.965 (inactive)	0.981 (inactive)	1.02 (inactive)	0.974 (inactive)	1.03 (inactive)
C#C[C@]1(O)CC[C@H]2[C@@H]3CCc4cc(O)ccc4[C@H]3CC[C@@]21C [Ethinylestradiol] (20 µM)	1.22	1.04	1.07	1.05	1.01 (inactive)	1.01 (inactive)	0.972 (inactive)	1.05 (inactive)	0.998 (inactive)	1.01 (inactive)	1.01 (inactive)	0.936 (inactive)
O=C(O)c1cn(-c2ccc(F)cc2)c2cc(N3CCNCC3)c(F)cc2c1=O [Sarafloxacin] (20 µM)	0.012	0.0263	0.182	0.896	0.129 (active)	0.0563 (active)	0.8 (inactive)	0.832 (inactive)	0.651 (active)	0.244 (active)	0.969 (inactive)	0.894 (inactive)
COc1cc(OC)c(C(=O)CCCN2CCCC2)c(OC)c1 [Buflomedil hydrochloride] (20 µM)	1.11	1.03	0.965	0.743	1.08 (inactive)	1.08 (inactive)	1.03 (inactive)	1.04 (inactive)	1.02 (inactive)	1.03 (inactive)	0.997 (inactive)	0.992 (inactive)
Cn1c(=O)c2c(ncn2CCO)n(C)c1=O [Etofylline] (20 µM)	0.922	1.01	1.01	1.04	0.983 (inactive)	0.964 (inactive)	0.853 (inactive)	1.01 (inactive)	0.997 (inactive)	1.03 (inactive)	1 (inactive)	0.839 (inactive)
CCCNC(C)C(=O)Nc1ccccc1C (stereo not drawn) [Prilocaine hydrochloride] (20 µM)	0.947	0.973	1.02	0.708	1.07 (inactive)	0.934 (inactive)	1.02 (inactive)	1.01 (inactive)	1.02 (inactive)	0.993 (inactive)	0.988 (inactive)	1 (inactive)
O=c1[nH]c(=O)n(C2CCCO2)cc1F (stereo not drawn) [Tegafur] (20 µM)	1.08	0.975	1.01	0.933	0.969 (inactive)	1.01 (inactive)	1.06 (inactive)	1.25 (inactive)	1 (inactive)	0.967 (inactive)	1.01 (inactive)	1.03 (inactive)
CCCC1C(=O)N2C(N(C)C)=Nc3ccc(C)cc3N2C1=O (stereo not drawn) [Azapropazone] (20 µM)	1.1	1	0.964	1.01	1.08 (inactive)	1.09 (inactive)	0.961 (inactive)	0.996 (inactive)	1 (inactive)	0.997 (inactive)	0.978 (inactive)	0.91 (inactive)
CNCC[C@@H](Oc1cccc2ccccc12)c1cccs1 [(R)-Duloxetine hydrochloride] (20 µM)	1.03	1.07	0.994	0.9	1.01 (inactive)	0.986 (inactive)	0.979 (inactive)	1.04 (inactive)	0.994 (inactive)	0.952 (inactive)	0.986 (inactive)	1.02 (inactive)
Cc1ccnc(NS(=O)(=O)c2ccc(N)cc2)n1 [Sulfamerazine] (20 µM)	0.951	1.06	1.07	1.06	0.995 (inactive)	0.975 (inactive)	0.995 (inactive)	1 (inactive)	0.999 (inactive)	1.01 (inactive)	1.02 (inactive)	0.97 (inactive)
Nc1ccc(C(=O)O)c(O)c1 [Aminosalicylic acid] (20 µM)	1.11	1.02	1.02	0.97	1.06 (inactive)	1 (inactive)	0.999 (inactive)	1.01 (inactive)	1.01 (inactive)	1.02 (inactive)	0.98 (inactive)	0.981 (inactive)
COCCCOc1cc(C[C@@H](C[C@H](N)[C@@H](O)C[C@H](C(=O)NCC(C)(C)C(N)=O)C(C)C)C(C)C)ccc1OC [Aliskiren hemifumarate] (20 µM)	1.02	0.992	1	0.808	1.06 (inactive)	1 (inactive)	1.04 (inactive)	1 (inactive)	1.02 (inactive)	1 (inactive)	0.987 (inactive)	1.05 (inactive)
COCC(=O)O[C@]1(CCN(C)CCCc2nc3ccccc3[nH]2)CCc2cc(F)ccc2[C@@H]1C(C)C [Mibefradil hydrochloride] (20 µM)	1.05	0.996	1	0.967	0.954 (inactive)	0.999 (inactive)	0.925 (inactive)	1.02 (inactive)	1.01 (inactive)	1.02 (inactive)	1 (inactive)	0.908 (inactive)
N#Cc1ccc(Oc2ccc3c(c2)COB3O)cc1 [Crisaborole] (20 µM)	1.06	0.983	1.02	1.12	0.998 (inactive)	0.95 (inactive)	0.688 (active)	1.03 (inactive)	0.987 (inactive)	1 (inactive)	0.994 (inactive)	0.799 (inactive)
COC(=O)C1=C(C)NC(C)=C(C(=O)O[C@H]2CCN(Cc3ccccc3)C2)[C@H]1c1cccc([N+](=O)[O-])c1 [Barnidipine Hydrochloride] (20 µM)	0.993	1.08	0.991	1.06	1.01 (inactive)	0.969 (inactive)	0.992 (inactive)	0.989 (inactive)	0.999 (inactive)	1.02 (inactive)	1.01 (inactive)	0.944 (inactive)
NC12CC3CC(CC(C3)C1)C2 [Adamantamine fumarate] (20 µM)	0.99	1.02	0.991	0.942	0.988 (inactive)	0.971 (inactive)	1.09 (inactive)	0.924 (inactive)	0.993 (inactive)	1.03 (inactive)	1.09 (inactive)	1.23 (inactive)
CC(=O)N(O)CCCCCNC(=O)CCC(=O)N(O)CCCCCNC(=O)CCC(=O)N(O)CCCCCN [Deferoxamine mesylate] (20 µM)	0.934	0.997	0.996	1.06	0.926 (inactive)	1.04 (inactive)	1.18 (inactive)	0.952 (inactive)	0.951 (inactive)	0.996 (inactive)	1.03 (inactive)	1.29 (inactive)
C[C@H]1O[C@@H](O[C@H]2[C@@H](O)C[C@H](O[C@H]3[C@@H](O)C[C@H](O[C@H]4CC[C@@]5(C)[C@H](CC[C@@H]6[C@@H]5C[C@@H](O)[C@]5(C)[C@@H](C7=CC(=O)OC7)CC[C@]65O)C4)O[C@@H]3C)O[C@@H]2C)C[C@H](O)[C@@H]1O [Digoxin] (20 µM)	1.14	0.971	0.995	0.945	1.05 (inactive)	1 (inactive)	1.02 (inactive)	1.01 (inactive)	0.999 (inactive)	0.992 (inactive)	0.991 (inactive)	1.03 (inactive)
O=C(O)c1ccccc1Nc1cccc(C(F)(F)F)c1 [Flufenamic acid] (20 µM)	1.16	0.983	1.07	0.538	0.993 (inactive)	0.918 (inactive)	0.989 (inactive)	1.03 (inactive)	1.02 (inactive)	1.03 (inactive)	1.02 (inactive)	0.981 (inactive)
